The source of these data is article PMC10163288.

These entries were drawn from the full list. The hit rate among all sequences tested is not known here. Values without a mark were called inactive.

To fix the notation:
B1: il10ra_site1_normal_mot_HHH_b2_07144_000000289_0001_1_18_H_._HHH_b1_03935_0001_0000100008_0000001_1 (protein)
chain: SSSSSEEAEELYELSREVAHLHREGDEEEAKRLLEEAIELAEELGNFNILFALELLLRQLSSSSS
B2: il10ra_site1_sap_20_mot_HHH_b2_00093_af2_000000025_0001_40_54_H_._HHH_b2_05679_0001_0000100006_0000001_0_0001_af2pred_0001 (protein)
chain: SSSSSIHERDVELALLAARLLAERGDPEAVREALELARRQAESTNNEELEELVEEVERELSSSSS
B3: il10ra_site1_normal_mot_8756ee2cf497b5429c717dfc0c0bcfd6_0001_000000186_0001_1_13_H_._HHH_b1_06578_af2_0001_0000300032_0000001_1_af2pred_0001 (protein)
chain: SSSSSIAEEVFRLLREAAELYHEGDKEKAEEILKEAEELAEEANDEIAKVIIEFLKRAIENSSSS
B4: il10ra_site1_normal_mot_HHH_b1_00566_000000151_0001_22_39_H_._HHH_b1_00313_af2_0001_0000700014_0000001_0 (protein)
chain: SSSSDEREEIAILVAEAIILAERRGDKEVAEELWQLLVEAYYHGDPELFREVEELAEKFLSSSSS
B5: il10ra_site1_sap_26_mot_HHH_b2_06857_af2_000000179_0001_42_54_H_._HHH_b1_00069_af2_0001_0000100009_0000001_0_0001_af2pred_0001 (protein)
chain: SSSSSEEREEIYRLIREALELLANGNPEEAEEVLEEAERLAKEANSPLFEFALEAARRKVKSSSS
B6: il10ra_site1_normal_mot_HHH_b2_08186_000000021_0001_43_56_H_._HHH_b1_02914_0001_0000400023_0000001_0 (protein)
chain: SSSSDREERIQELLEEAEELAKEGNPEEAARLLQEAIRLAFELGDEELLKEIWEVLRKVASSSSS
B7: il10ra_site1_normal_mot_HHH_b2_08186_000000021_0001_43_56_H_._HHH_b2_05014_af2_0002_0000100001_0000002_0 (protein)
chain: SSSSDEEELRELIEEAEELLERGNPEEALEVVLRALQLAFELSNAETLQRIWELLKRIATSSSSS
B8: il10ra_site1_sap_21_mot_HHH_b2_02463_af2_000000222_0001_1_19_H_._HHH_b1_01285_0001_0000200013_0000001_0_0001 (protein)
chain: SSSSDEANQEALELVVEAVRLALRGNPEEAKEVLEEARELAREGNNERLVKMIEDMLRALDSSSS
B9: il10ra_site1_sap_26_mot_HHH_b1_01707_000000240_0001_1_17_H_._HHH_b2_07405_0001_0000500060_0000001_0_0001 (protein)
chain: SSSSDQEFARLMMEALHLAFQLRDPETLRELWELYRRYAEEGDPRYEEALEELLEELRERSSSSS
B10: il10ra_site1_normal_mot_HHH_b2_03328_af2_000000127_0001_1_19_H_._f3d5fbb9806109dc41c8faca98c9de00_0001_1_0001_0000300008_0000002_0_af2pred_dldesign_0_af2pred (protein)
chain: LELSRLLSDAVITAKNPELAQRLAEVAREIAEDPSKLEELLAELLEEAKAAGDEEVVALLEKALE
B11: il10ra_site1_normal_mot_HHH_b2_06767_000000020_0001_41_56_H_._HHH_b2_06012_0001_0000200016_0000002_0_af2pred_0001 (protein)
chain: SSSSSVHEAAQLLLRVARALKEGDEELLEELRKELEELLKKLDDERARLAVRAALAAIKNFSSSS
B12: il10ra_site1_sap_27_mot_HHH_b1_06128_000000102_0001_1_20_H_._HHH_b1_02043_af2_0001_0000100004_0000002_0_0001 (protein)
chain: SSSSDVEEEVRELLEEAQRYYEEGNPQEVFRLIEEAIKVASEHGDEEAQKLVHEFLHEMFGSSSS
B13: il10ra_site1_normal_mot_HHH_b2_00984_000000042_0001_1_20_H_._HHH_b1_04863_af2_0001_0000500015_0000001_0 (protein)
chain: SSSSSDEEEELEELLEQLKKALEENDRELVAQLARRLVQLAFRLSDPEALQEAWELIRLLSSSSS
B14: il10ra_site1_normal_mot_HHH_b1_01821_000000158_0001_23_39_H_._HHH_b1_04578_0001_0000500034_0000001_1 (protein)
chain: SSSSSEFQRLAQRAVQLAFRLSDQEVLRRIWELFKRYIEEGDPRLEEELEELLEELEERGSSSSS
B15: il10ra_site1_normal_mot_HHH_b2_00277_af2_000000172_0001_1_17_H_._HHH_b1_06276_0001_0000100006_0000001_0_af2pred_0001 (protein)
chain: SSSSSSTEEEVEELLEEAKRIEDPEERSYVLTEAWALAYRLNDPELEREIEEVAKRLTSSSSSSS
B16: il10ra_site1_sap_17_mot_HHH_b2_04681_000000155_0001_43_57_H_._HHH_b2_07038_af2_0001_0000400013_0000001_0_0001_af2pred_dldesign_0_af2pred (protein)
chain: SSSSSSSDPERILALIRRALEEEDPEKARELLEEALRLAKEAGNEVAIRAAEYLLRQVSSSSSSS
B17: il10ra_site1_normal_mot_HHH_b2_03328_af2_000000127_0001_1_19_H_._HHH_b1_08499_0001_0000200023_0000001_0 (protein)
chain: SSSSDVAEEAYELSRRAAELLYQGNPEEARELLEEAEELLKERGDHVILFAVRLLLRILNSSSSS
B18: il10ra_site1_normal_mot_HHH_b2_00475_000000107_0001_44_57_H_._HHH_b2_03520_0001_0000400025_0000001_0 (protein)
chain: SSSSDEEEVSHLLFRALQLLEEGDKEEAEELVEEAKRIAEESNDPELERYVEIAEHFVKAHSSSS
B19: il10ra_site1_sap_33_mot_HHH_b2_07521_000000141_0001_20_37_H_._HHH_b2_01915_0001_0000700039_0000001_1_0001 (protein)
chain: SSSSSEEVEELLEQARELAEEGDFEEAAKLLLEALQIAAELQDPELLRLVWEVLHEVARLNSSSS

The target of the test is il10ra, Q13651. The test can be described thus: yeast display titration.
Chain of il10ra, Q13651 (Q13651 whole entry): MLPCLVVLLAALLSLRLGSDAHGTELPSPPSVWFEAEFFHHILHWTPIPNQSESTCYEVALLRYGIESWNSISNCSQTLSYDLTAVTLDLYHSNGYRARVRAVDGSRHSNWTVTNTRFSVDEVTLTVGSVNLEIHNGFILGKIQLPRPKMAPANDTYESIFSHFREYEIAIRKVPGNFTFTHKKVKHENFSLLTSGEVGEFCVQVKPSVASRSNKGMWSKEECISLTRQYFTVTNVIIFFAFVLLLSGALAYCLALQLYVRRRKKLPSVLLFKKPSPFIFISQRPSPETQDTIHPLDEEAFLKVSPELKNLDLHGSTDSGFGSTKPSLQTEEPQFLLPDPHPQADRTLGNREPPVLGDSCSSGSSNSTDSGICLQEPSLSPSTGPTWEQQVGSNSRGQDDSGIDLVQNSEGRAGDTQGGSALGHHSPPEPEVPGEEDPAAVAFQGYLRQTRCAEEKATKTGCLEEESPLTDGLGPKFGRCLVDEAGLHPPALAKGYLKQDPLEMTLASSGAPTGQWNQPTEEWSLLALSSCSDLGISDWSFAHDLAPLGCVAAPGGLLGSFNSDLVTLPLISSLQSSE
Broadly, the apparent Kd is a dissociation constant that holds for the conditions of the assay. On to B1, for which the “apparent Kd” value is “no binding seen”.
B2: the “apparent Kd” value was “no binding seen”.
For B3, the “apparent Kd” value was “no binding seen”.
B4: the apparent Kd was 233 to 399 nM (active).
For B5, the “apparent Kd” value is “no binding seen”.
For B6, the “apparent Kd” value was “no binding seen”.
As for B7, the “apparent Kd” value was “no binding seen”.
For the molecule B8, the “apparent Kd” value is “no binding seen”.
Turning to B9, the “apparent Kd” value was “no binding seen”.
Regarding B10, the “apparent Kd” value was “no binding seen”.
Regarding B11, the “apparent Kd” value was “no binding seen”.
The entry for B12 is “no binding seen”.
On to B13, for which the “apparent Kd” value was “no binding seen”.
As for B14, the “apparent Kd” value is “no binding seen”.
Then B15, with “no binding seen”; and B16, with “no binding seen”.
For the molecule B17, the “apparent Kd” value is “no binding seen”.
For B18, the “apparent Kd” value was “no binding seen”.
The figure for B19 is over 2780 nM.
